Screen size: about 16,000 compounds; about 2,600 (16%) were called active. About 20% were inconclusive and are not listed. Not all results are given here. A number with no mark means an inactive call. Calls come from the whole dose curve; as a rule, active = well fitted curve in the direction sought with a large enough effect; inconclusive = small, poorly fitted or top-dose-only effect, or effect the other way; inactive = no such curve, though single readings can be large or run the other way.
% is set by controls: 0 for no effect and ±100 for the full control effect.

The target of the assay is Cytochrome P450 2D6 (Homo sapiens) (UniProt P10635). Kind of assay: Cytochrome panel assay with activity outcomes. The settings on record: recombinant CYP, pro-luciferin dealkylation, luminescence, p450-cyp2d6; series mostly up to 57.1 µM. The protocol: The P450 gene superfamily is involved in the metabolism and clearance of xenobiotics. This assay used various human CYP P450 isozymes to measure the dealkylation of various pro-luciferin substrates to luciferin. The luciferin is then measured by luminescence after the addition of a luciferase detection reagent. Pro-luciferin substrate concentration in the assay was equal to its KM for its CYP P450 isozyme. Inhibitors and some substrates limit the production of luciferin, and decrease measured luminescence.
Sequence of Cytochrome P450 2D6 (Homo sapiens) (P10635 whole entry, looked up): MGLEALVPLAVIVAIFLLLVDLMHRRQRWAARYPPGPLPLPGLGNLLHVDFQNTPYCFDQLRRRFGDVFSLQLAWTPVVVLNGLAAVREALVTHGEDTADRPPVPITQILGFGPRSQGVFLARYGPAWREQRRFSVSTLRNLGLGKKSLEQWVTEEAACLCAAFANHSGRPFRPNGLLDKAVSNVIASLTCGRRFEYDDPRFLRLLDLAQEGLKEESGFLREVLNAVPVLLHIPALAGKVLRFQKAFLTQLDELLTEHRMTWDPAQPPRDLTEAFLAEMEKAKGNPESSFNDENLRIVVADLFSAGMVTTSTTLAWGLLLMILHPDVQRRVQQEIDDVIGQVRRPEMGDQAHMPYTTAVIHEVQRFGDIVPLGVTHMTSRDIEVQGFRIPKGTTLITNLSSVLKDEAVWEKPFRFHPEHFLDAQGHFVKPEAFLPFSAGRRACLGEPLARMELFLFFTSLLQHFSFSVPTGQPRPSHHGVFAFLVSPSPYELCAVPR
NCGC Assay Protocol Summary:
1, Reagent, 2 uL, Isozyme and Pro-Luciferin
2, Library compounds, 23 nl, 40 uM to 0.24 nM dilution series
3, Controls, 23 nl, Isozyme specific inhibitor
4, Reagent, 2 uL, NADPH regeneration solution
5, Incubation time, 60 min, Isozyme specific temperature
6, Reagent, 4ul, Detection reagent
7, Incubation time, 20 min, Isozyme specific temperature
8, Detection, 1 sec, ViewLux luminescent read
The luciferase-based P450-GloTM Screening Systems were obtained from Promega (Madison, WI) for CYP 1A2 (V9770), CYP 2C9 (V9790), CYP2 C19 (V9880), CYP 2D6 (V9890), and CYP 3A4 Luciferin-PPXE (V9910) and were adapted for 1,536-well microplates and an automated protocol. The control compounds furafylline for 1A2 (F124), sulfaphenazole for CYP 2C9 (S0758), ketoconazole for CYP 2C19 (K1003), quinidine for 2D6 (Q3625), and ketoconazole for 3A4 (K1003) were purchased from Sigma Aldrich (St. Louis, MO). Recombinant P450 enzymes were obtained from baculovirus constructs expressed in insect cells (BD/Gentest).
Medium-binding white solid Kalypsys plates used. Mixtures kept on ice. 1A2: 10 nM 1A2, 100 uM Luc-ME, 100 mM KPO4; 2C9: 10 nM 2C9, 100 uM Luc-H, 25 mM KPO4; 2C19: 5 nM 2C19, 10 uM Luc-H EGE, 50 mM KPO4; 2D6: 5 nM 2D6, 30 uM Luc-ME EGE, 100 mM KPO4; 3A4: 10 nM, 25 uM Luc-PPXE. All amounts are reflected in their final concentration, working concentration is 2x.
NADPH regeneration solution: 1.3 mM NADP+, 3.3 mM glucose-6-phosphate, 3.3 mM MgCl2, 0.4 U/mL glucose-6-phosphate dehydrogenase for all isozymes, 200 mM KPO4 for 3A4. Mixture prepared at RT but kept on ice during automated run.
RT incubation in auxilliary plate hotel for 1A2, 2D6, and 3A4; 37C for 2C9 and 2C19.
Keywords: P450, CYP1A2, CYP2C19, CYP2C9, CYP2D6, CYP3A4, Luciferase, MLSMR, MLSCN, NIH Roadmap, qHTS, NCGC
On to `COc1ccc(NC(=O)/C(=C\c2cc(OC)c(OC)cc2[N+](=O)[O-])NC(=O)c2ccccc2)cc1`, for which the AC50 (commonly the concentration giving half of the maximal activity seen) was “inactive”. On the same count and under the same terms, in the case of `CCCn1nc2cc(C(=O)NCc3ccc4c(c3)OCO4)ccc2c1OCC` it was “inactive”. As for `CCCN(CCC)CCCNS(=O)(=O)c1cc(Br)cc2c1N(C(C)=O)CC2`, the AC50 entry is “inactive”.

For the compound `Cc1ccc(NC(=O)/C(=C\c2cccc([N+](=O)[O-])c2)NC(=O)c2cccs2)cc1`, the AC50 entry is “inactive”.

On to `Cc1ccccc1N1C(=O)c2cc(S(N)(=O)=O)c(Cl)cc2N[C@H]1C`, for which the AC50 entry is “inactive”. Still for that read-out and setting: in the case of `C/C(CC(=O)NC1CCCC1)=N\NC(=O)Cc1cccs1` it was “inactive”; in that of `Cc1nnsc1SCC(=O)O`, “inactive”. For the compound `CCC(C)NC(=O)c1c(C)cc(=O)oc1C` (stereo not given), the AC50 result was “inactive”. Same read-out and setting: the result for `Cc1ccnc(NS(=O)(=O)c2ccc(N)cc2)n1` reads “inactive”; that for `Cc1cccc(N2CCN(c3ccc(NC(=O)/C=C(/C(=O)O)c4ccccc4)cc3)CC2)c1`, “inactive”. Same read-out and setting: in the case of `O=C(c1cccs1)n1nc(-c2ccc(Cl)cc2)nc1NCc1ccco1` it was “inactive”. Same read-out and setting: in the case of `CCO/C(C)=N/n1c2nc3ccccc3nc2c2c(=O)n(CC(C)C)c(C)nc21` it was “inactive”.

Take `N[C@H](C(=O)O)[C@@H](O)c1cnc[nH]1`: the activity, negative = inhibition is 10.8% [at 11.4 µM]. As for `O=c1cc(N2CCN(c3cccc(Cl)c3)CC2)[nH]c(=O)n1C1CCCCC1`, the AC50 result is “inactive”. Still for that read-out and setting: in the case of `COc1ccc(C(=O)n2nc(-c3ccccc3)nc2SC)cc1` it was “inactive”; in that of `CC(C)(C)NCC[C@@H](O)c1cc(C(F)(F)F)nc2c(C(F)(F)F)cccc12`, 0.316 µM (active). Still for that read-out and setting: in the case of `N#CCCn1c(=O)c(-c2cccs2)nc2cnc(Oc3cccc(Cl)c3)nc21` it was “inactive”; in that of `COc1ccccc1N1CCN(C[C@@H]2CN3C(=O)N(C)c4ccccc4C3=N2)CC1`, “inactive”. The same measure, in the same setting: in the case of `CCCc1nnc(SCC(=O)N2CCCC(C)C2)n1CC1CCCO1` (stereo not given) it was “inactive”; in that of `CC1CCC(C(C)C)C(OCC(O)CN2CCN(Cc3ccccc3)CC2)C1` (stereo not given), 0.112 µM (active). For the compound `Cc1ccc2cc(C)c3nnc(SCC(=O)NCc4ccco4)n3c2c1`, the AC50 entry was “inactive”.

As for `CCn1c2ccc(Cl)cc2c2nc3ccccc3nc21`, the AC50 entry is “inactive”.

On to `Nc1nc(Br)c2c(F)cccc2c1-c1ccc(F)cc1`, for which the AC50 entry was “inactive”. On the same count and under the same terms, in the case of `CCOC(=O)c1nnn(-c2nonc2N)c1-c1ccc(C)cc1` it was “inactive”; in that of `CCn1c2ccccc2c2cc(/C=N/n3cn[nH]c3=S)ccc21`, “inactive”. The same measure, in the same setting: in the case of `COC(=O)[C@H](C)[C@H]1C[C@]1(C)[C@H](NC(=O)OCc1ccccc1)c1ccccc1` it was “inactive”; in that of `COc1ccc(C2C3=C(CC(C)(C)CC3=O)Oc3ncn(CC(C)C)c(=N)c32)cc1` (stereo not given), 1 µM (active); in that of `O=c1c(-c2ccccc2)nc2cncnc2n1C1CC1`, “inactive”. Same read-out and setting: in the case of `Cn1cccc1C(=O)N1CCC[C@@]2(CCN(Cc3cc(C(F)(F)F)cc(C(F)(F)F)c3)C2)C1` it was 3.98 µM (active); in that of `CC(=O)N1CCc2cc(Br)cc(S(=O)(=O)N3CCN(C(=O)c4ccco4)CC3)c21`, “inactive”.

For `COc1ccc(C(=O)Nc2ccc(F)cc2F)cc1OC`, the AC50 result was “inactive”. As to `COc1ccc([C@H](O)c2ccccn2)cc1`, the activity, negative = inhibition was 0.937% [at 11.4 µM].

`N#Cc1ccc(CN2CCCC3(CCN(C(=O)c4ccncc4)CC3)C2)cc1`: the AC50 entry was “inactive”. Same read-out and setting: the result for `COCCNc1nc(-c2ccccc2C)nc2ccccc12` reads “inactive”. The same measure, in the same setting: in the case of `Cc1cc(C(=O)C(=O)NC(C)C)c(C)n1-c1ccc([N+](=O)[O-])cc1` it was “inactive”. Still for that read-out and setting: in the case of `c1ccc2c(CN3CCN(Cc4c[nH]c5ccccc45)CC3)c[nH]c2c1` it was 2.51 µM (active). Regarding `O=C(NNc1cccc(Cl)n1)Nc1ccccc1Cl`, the AC50 result was “inactive”.

Take `CCN1CCN(C(c2ccccn2)c2c(NC(=O)c3ccccc3)sc(C)c2C)CC1` (stereo not given): the AC50 was 14.1 µM (active).

On to `O=c1ccc(-c2ccccc2)n[nH]1`, for which the activity, negative = inhibition was 2.58% [at 11.4 µM]. On to `COc1ccc(C(=O)N2CCC3(CCCN(CC(C)C)C3)CC2)cc1`, for which the AC50 entry was “inactive”.

Consider `Oc1c(Br)cc(CN(Cc2cc(Br)c(O)c(Br)c2)C2CCCCC2)cc1Br`, for which the AC50 was 2.51 µM (active). Same read-out and setting: the result for `COc1ccc2[nH]cc(CCNc3ccnc(-c4ccoc4)n3)c2c1` reads 12.6 µM (active); that for `CCCC(=O)N1CCN(c2ccc(NC(=O)c3ccc(OCC)c([N+](=O)[O-])c3)cc2)CC1`, “inactive”. In the case of `COC(=O)c1cc(OC)c(OC)cc1NC(=S)N1CCCCC1`, the AC50 result is “inactive”. The same measure, in the same setting: the result for `Cc1ccccc1OCCCN1CCCC1` reads 14.1 µM (active). As for `Nc1cc(=O)nc(SCC(=O)Nc2cccc3ccccc23)n1CCc1ccccc1`, the AC50 result is “inactive”. Consider `O=C(O)c1ccccc1C1c2ccccc2Oc2ccccc21`, for which the activity, negative = inhibition was -7.56% [at 11.4 µM].

Turning to `N#Cc1cc(N)ccc1Sc1ccc(Cl)cc1`, the AC50 was 22.4 µM (active). The same measure, in the same setting: the result for `CC(C)(C)c1ccc(C(=O)Nc2ccc(NC(=O)c3ccco3)cc2)cc1` reads “inactive”; that for `COc1ccc(OC)c2c(=S)c3ccccc3[nH]c12`, “inactive”.

Values taken from PubChem BioAssay AID1851 (National Center for Advancing Translational Sciences (NCATS), 2009).
